For one sequence, binding signal results are on record in publication PMC7862700, “An all-to-all approach to the identification of sequence-specific readers for epigenetic DNA modifications on cytosine”.

Test in all cases: DAPPL (digital affinity profiling via proximity ligation, sequencing); 10 mM Tris-HCl pH 7.5, 50 mM NaCl, 1 mM DTT, 4% glycerol, room temperature, 30 min; GST-TFs on glutathione beads, 16-mer random dsDNA library, 0.1% formaldehyde crosslink after washing; high values mean tight binding
Common to all, as to conditions: protein: recombinant; tags: N-terminal GST; dsDNA, one strand shown

The target of one assay is T1, ELK1 (Homo sapiens, UniProt P19419 1-428).
T1 sequence: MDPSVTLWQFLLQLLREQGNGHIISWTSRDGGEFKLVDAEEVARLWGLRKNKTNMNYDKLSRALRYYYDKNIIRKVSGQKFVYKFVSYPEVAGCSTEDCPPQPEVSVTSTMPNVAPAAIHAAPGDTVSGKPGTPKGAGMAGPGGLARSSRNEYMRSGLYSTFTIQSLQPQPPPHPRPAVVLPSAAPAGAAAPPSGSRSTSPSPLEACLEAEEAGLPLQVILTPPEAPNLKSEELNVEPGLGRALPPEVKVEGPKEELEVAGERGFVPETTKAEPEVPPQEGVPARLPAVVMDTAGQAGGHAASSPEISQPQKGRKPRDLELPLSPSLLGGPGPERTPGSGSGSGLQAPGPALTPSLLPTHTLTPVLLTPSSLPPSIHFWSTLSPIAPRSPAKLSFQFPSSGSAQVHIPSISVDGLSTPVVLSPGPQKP
The essentials:
(§1)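 Beads coated with glutathione captured GST-fused human transcription factors that had been expressed in yeast, and the factors were then given DNA barcodes and pooled with a tag-only sample. The pools were incubated with 200 nmole of a random double-stranded 16-mer DNA library in Tris/NaCl/DTT/glycerol buffer for 30 min at room temperature, washed, crosslinked with 0.1% formaldehyde and proximity-ligated with BsaI/T4 ligase at 37 °C for 1 h. PCR amplification and Illumina NextSeq500 sequencing came last. Binding signal is each hexamer's read frequency for a factor divided by its frequency for the tag-only sample.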

The target in a further assay is T2, GABPA (Homo sapiens, UniProt Q06546 1-454).
T2 sequence: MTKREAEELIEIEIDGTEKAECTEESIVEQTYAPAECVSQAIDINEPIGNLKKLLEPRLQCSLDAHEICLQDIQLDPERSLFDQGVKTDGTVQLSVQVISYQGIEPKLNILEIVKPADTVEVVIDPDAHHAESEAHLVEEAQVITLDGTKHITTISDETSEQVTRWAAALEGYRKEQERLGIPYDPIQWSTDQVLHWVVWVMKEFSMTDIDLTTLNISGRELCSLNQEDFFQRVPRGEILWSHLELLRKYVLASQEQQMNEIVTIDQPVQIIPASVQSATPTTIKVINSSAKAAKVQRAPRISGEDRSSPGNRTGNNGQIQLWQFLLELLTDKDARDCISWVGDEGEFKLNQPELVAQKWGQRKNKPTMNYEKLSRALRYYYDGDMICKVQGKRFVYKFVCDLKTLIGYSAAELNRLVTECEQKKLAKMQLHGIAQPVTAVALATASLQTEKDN
The method, boiled down:
as §1

A further assay concerns the target T3, ERG (Homo sapiens, UniProt P11308 1-479).
T3 sequence: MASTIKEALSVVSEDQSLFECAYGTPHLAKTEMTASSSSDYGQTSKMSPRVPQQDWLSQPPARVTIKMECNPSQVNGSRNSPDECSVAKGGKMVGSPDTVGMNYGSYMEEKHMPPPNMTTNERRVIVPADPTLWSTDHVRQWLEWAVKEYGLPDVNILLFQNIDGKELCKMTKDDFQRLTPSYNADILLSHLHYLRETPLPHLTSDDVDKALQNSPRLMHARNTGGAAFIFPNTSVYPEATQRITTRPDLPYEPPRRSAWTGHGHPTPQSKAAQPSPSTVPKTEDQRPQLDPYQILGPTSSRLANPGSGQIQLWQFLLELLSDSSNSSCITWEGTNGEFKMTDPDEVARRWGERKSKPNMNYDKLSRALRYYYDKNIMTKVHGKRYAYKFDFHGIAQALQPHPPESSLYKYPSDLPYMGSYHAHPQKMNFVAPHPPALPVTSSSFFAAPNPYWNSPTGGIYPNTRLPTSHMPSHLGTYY
The method, boiled down: as §1

In the next assay the target is ELF1 (Homo sapiens, UniProt P32519 1-619). The method, boiled down: as §1
Sequence of ELF1 (P32519 whole entry): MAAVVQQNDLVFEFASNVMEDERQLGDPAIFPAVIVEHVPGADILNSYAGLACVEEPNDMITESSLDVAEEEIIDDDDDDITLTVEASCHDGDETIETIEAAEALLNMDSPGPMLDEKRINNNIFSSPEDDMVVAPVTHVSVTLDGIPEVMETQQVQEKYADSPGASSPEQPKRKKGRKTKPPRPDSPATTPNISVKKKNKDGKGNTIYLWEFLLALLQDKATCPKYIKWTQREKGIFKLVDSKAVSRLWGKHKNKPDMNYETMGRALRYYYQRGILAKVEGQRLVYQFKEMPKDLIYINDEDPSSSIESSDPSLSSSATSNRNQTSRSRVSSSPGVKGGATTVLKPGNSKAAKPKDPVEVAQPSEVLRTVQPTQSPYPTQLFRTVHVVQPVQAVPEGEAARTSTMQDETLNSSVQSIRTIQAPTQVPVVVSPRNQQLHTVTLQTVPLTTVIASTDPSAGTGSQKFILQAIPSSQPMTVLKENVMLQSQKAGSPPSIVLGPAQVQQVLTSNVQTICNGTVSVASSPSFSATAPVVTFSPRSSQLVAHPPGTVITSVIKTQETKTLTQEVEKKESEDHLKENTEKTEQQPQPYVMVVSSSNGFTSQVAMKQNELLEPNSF
The target of another assay is T4, EHF (Homo sapiens, UniProt Q9NZC4 1-300).
T4 sequence: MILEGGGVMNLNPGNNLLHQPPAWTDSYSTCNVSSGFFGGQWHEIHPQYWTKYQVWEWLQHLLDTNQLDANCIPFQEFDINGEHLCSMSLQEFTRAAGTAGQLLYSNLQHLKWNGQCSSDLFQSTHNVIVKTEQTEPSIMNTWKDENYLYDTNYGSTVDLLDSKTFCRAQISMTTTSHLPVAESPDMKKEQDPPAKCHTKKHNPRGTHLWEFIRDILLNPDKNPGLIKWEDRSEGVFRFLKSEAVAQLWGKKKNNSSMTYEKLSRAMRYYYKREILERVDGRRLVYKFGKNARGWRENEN
The essentials:
as §1

The target in another assay is SPI1 (Homo sapiens, UniProt P17947 1-270). The method, boiled down: as §1
The target of a further assay is SPIB (Homo sapiens, UniProt Q01892 1-262). The essentials: as §1
Sequence of SPIB (Q01892 whole entry): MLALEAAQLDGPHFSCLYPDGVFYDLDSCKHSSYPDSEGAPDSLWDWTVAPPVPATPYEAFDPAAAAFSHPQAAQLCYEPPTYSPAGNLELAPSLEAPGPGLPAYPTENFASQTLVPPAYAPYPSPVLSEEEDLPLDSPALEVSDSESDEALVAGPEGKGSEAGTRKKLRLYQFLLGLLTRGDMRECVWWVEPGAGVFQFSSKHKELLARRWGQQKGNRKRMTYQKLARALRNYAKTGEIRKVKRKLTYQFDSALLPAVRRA
The target of the next assay is ETV5 (Homo sapiens, UniProt P41161 1-510). The essentials:
as §1

A further assay deals with ELF4 (Homo sapiens, UniProt Q99607 1-663). The essentials: as §1
Sequence of ELF4 (Q99607 whole entry): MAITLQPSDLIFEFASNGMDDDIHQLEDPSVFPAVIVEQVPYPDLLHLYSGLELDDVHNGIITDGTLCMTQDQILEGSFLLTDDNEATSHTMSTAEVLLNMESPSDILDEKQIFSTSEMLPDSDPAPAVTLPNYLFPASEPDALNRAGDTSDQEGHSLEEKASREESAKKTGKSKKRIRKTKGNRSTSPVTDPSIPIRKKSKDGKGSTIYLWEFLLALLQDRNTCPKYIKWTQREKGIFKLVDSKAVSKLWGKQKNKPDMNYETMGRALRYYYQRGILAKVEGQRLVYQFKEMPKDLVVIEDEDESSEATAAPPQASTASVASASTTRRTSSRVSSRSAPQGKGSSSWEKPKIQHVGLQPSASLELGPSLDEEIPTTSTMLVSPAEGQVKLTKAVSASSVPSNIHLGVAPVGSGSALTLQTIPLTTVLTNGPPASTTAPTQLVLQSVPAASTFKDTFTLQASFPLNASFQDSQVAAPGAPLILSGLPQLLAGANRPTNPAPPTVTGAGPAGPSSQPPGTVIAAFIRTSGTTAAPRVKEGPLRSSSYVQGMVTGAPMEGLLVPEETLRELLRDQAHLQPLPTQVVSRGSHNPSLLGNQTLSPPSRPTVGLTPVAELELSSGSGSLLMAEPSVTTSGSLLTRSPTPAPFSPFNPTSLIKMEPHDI
The target in a further assay is T5, ELK4 (Homo sapiens, UniProt P28324-2 1-405).
T5 sequence: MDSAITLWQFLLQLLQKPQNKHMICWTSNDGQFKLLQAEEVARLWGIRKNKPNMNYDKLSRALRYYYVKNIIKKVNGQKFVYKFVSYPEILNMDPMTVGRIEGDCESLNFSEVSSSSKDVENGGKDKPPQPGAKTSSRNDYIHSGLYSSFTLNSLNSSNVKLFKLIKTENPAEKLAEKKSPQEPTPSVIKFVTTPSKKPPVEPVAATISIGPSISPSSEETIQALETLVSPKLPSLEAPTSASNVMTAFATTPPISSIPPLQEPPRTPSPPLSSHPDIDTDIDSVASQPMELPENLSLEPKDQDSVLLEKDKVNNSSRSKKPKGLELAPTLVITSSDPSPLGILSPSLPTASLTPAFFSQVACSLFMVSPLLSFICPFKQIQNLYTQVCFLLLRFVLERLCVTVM
The essentials: as §1

In a further assay the target is T6, ETV2 (Homo sapiens, UniProt O00321 1-342).
T6 sequence: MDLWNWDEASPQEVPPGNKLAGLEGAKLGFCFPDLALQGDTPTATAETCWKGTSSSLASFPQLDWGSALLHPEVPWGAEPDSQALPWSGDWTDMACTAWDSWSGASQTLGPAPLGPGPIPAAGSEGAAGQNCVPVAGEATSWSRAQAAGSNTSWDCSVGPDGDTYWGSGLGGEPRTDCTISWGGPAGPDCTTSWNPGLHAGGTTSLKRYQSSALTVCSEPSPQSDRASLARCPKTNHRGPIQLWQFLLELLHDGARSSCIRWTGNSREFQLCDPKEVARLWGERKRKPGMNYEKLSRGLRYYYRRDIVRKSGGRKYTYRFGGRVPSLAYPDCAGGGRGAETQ
The essentials: as §1

The target in a further assay is ETV1 (Homo sapiens, UniProt P50549 1-477). The method, boiled down:
as §1

The target of a further assay is T7, ERF (Homo sapiens, UniProt P50548 1-548).
T7 sequence: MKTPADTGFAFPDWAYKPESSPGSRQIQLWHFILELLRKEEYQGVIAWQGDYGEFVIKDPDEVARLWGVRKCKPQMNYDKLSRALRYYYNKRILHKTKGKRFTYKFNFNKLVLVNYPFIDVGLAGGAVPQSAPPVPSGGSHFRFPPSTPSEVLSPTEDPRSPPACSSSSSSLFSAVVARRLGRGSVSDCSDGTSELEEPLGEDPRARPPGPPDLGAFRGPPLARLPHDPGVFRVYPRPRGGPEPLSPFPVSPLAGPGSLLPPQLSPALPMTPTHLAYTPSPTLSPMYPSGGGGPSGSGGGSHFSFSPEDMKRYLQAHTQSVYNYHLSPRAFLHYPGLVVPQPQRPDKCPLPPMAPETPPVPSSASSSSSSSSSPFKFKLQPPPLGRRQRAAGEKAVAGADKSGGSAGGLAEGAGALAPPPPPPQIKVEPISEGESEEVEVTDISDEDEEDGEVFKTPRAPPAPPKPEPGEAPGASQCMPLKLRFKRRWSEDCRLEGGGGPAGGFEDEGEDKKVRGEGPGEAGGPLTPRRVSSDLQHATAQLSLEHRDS
The method, boiled down:
as §1

The target of the next assay is T8, ETV3L (Homo sapiens, UniProt Q6ZN32 1-361).
T8 sequence: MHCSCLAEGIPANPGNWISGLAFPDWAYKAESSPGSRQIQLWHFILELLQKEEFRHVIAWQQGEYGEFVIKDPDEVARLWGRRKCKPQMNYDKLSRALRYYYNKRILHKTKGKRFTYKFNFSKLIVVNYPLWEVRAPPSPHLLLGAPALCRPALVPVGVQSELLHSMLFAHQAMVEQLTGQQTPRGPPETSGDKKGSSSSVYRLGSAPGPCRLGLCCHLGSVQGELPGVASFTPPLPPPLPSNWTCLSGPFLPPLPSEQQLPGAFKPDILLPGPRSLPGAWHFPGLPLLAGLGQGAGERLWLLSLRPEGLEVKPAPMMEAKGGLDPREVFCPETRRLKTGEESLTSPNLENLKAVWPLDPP
The essentials: as §1

In the next assay the target is T9, ETS2 (Homo sapiens, UniProt P15036 1-469).
T9 sequence: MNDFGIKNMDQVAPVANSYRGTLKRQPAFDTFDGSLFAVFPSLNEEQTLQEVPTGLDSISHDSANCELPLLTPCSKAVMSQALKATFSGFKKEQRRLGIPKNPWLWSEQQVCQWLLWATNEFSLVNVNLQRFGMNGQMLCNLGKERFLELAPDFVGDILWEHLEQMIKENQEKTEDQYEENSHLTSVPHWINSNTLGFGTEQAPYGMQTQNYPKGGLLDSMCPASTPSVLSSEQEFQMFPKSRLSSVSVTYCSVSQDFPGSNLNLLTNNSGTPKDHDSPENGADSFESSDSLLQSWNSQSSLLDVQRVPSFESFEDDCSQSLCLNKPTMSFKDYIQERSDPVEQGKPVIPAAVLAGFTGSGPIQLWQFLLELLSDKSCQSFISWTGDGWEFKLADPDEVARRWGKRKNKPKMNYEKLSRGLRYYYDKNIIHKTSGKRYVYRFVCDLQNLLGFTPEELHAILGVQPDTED
The essentials: as §1

The target of the next assay is T10, SPDEF (Homo sapiens, UniProt O95238 1-335).
T10 sequence: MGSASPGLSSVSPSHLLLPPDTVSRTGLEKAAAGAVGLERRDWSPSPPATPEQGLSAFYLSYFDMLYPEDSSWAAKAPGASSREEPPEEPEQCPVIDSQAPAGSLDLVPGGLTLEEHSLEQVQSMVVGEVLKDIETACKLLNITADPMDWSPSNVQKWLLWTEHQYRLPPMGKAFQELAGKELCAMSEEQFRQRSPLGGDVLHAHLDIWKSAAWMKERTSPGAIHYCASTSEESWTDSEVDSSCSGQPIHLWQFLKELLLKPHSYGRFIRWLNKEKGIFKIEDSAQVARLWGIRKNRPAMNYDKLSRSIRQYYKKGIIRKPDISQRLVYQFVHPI
The essentials:
as §1

In the next assay the target is T11, ETV7 (Homo sapiens, UniProt Q9Y603 1-341).
T11 sequence: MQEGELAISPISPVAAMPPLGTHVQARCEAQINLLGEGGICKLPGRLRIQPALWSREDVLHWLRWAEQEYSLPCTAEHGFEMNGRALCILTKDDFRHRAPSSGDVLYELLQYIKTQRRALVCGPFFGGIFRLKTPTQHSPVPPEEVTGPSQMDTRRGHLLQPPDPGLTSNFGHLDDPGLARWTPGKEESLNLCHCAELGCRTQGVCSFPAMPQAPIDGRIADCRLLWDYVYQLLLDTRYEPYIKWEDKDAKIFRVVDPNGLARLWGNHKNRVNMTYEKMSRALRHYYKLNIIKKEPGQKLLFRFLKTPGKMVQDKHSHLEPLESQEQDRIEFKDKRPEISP
The method, boiled down:
as §1

For the next assay, the target named is T12, ETV3 (Homo sapiens, UniProt P41162-2 1-143).
T12 sequence: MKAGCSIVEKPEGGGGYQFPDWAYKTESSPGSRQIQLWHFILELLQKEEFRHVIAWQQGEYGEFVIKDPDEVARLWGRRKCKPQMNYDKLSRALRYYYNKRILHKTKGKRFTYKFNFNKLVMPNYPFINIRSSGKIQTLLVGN
The essentials:
as §1

Another assay concerns the target ETV6 (Homo sapiens, UniProt P41212 1-452). The essentials: as §1

Sequence of ETV1 (P50549 whole entry): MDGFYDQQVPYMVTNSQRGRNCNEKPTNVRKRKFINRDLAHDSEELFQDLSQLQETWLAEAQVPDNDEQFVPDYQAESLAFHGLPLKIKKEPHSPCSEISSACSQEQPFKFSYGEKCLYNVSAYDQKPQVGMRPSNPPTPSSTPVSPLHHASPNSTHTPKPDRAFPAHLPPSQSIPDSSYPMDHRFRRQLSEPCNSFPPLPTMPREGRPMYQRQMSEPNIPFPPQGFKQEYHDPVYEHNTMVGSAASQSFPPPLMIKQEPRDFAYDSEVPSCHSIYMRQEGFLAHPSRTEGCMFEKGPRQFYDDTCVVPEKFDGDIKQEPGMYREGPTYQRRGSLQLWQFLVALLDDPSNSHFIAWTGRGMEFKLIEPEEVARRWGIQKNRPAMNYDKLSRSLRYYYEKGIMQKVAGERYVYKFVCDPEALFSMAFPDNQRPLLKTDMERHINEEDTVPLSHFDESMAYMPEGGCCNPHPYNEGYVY
Sequence of ETV5 (P41161 whole entry): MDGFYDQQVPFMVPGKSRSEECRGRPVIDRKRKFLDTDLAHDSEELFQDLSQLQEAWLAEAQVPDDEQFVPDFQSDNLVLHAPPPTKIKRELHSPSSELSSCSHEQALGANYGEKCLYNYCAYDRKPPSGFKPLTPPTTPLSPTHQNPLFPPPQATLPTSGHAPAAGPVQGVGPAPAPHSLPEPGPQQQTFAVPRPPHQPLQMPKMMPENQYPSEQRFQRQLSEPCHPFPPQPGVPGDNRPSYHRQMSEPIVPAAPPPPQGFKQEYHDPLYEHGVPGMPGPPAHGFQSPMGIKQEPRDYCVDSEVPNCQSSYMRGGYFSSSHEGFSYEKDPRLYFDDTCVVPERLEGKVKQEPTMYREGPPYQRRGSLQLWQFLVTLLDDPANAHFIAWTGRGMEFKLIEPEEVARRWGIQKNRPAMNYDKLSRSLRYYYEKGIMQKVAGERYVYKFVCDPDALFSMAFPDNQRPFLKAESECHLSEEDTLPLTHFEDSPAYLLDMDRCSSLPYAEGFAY
Sequence of ETV6 (P41212 whole entry): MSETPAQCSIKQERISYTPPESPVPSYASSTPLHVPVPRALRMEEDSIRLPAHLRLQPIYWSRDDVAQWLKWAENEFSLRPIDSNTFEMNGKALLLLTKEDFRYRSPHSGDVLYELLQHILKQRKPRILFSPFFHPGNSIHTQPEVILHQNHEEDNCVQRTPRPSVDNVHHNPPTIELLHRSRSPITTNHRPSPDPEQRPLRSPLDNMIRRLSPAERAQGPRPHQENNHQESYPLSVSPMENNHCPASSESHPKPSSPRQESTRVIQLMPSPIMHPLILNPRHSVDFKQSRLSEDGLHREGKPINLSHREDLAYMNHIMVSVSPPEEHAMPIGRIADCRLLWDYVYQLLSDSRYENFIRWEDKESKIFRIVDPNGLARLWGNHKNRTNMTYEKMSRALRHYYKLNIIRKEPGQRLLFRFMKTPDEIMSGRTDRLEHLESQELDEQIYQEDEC

For the sequence TATGTC, the binding signal in the assay with ELK1 is 1.05 fold enrichment (6-mer frequency, TF over GST control); in the assay with GABPA, 1.17 fold enrichment (6-mer frequency, TF over GST control); with ERG, 1.08 fold enrichment (6-mer frequency, TF over GST control); with ELF1 it was 1.11 fold enrichment (6-mer frequency, TF over GST control); with EHF, 1.02 fold enrichment (6-mer frequency, TF over GST control); with SPI1, 1.06 fold enrichment (6-mer frequency, TF over GST control). In addition, the binding signal is 1.16 fold enrichment (6-mer frequency, TF over GST control) with SPIB; 1.07 fold enrichment (6-mer frequency, TF over GST control) with ETV5; 1.14 fold enrichment (6-mer frequency, TF over GST control) with ELF4; 1.05 fold enrichment (6-mer frequency, TF over GST control) with ELK4; 1.02 fold enrichment (6-mer frequency, TF over GST control) in the assay with ETV2; 1.05 fold enrichment (6-mer frequency, TF over GST control) with ETV1. The binding signal with ERF is 1.08 fold enrichment (6-mer frequency, TF over GST control); with ETV3L, 1.16 fold enrichment (6-mer frequency, TF over GST control); with ETS2, 1.13 fold enrichment (6-mer frequency, TF over GST control); with SPDEF it was 1.14 fold enrichment (6-mer frequency, TF over GST control); with ETV7 it was 1.06 fold enrichment (6-mer frequency, TF over GST control); with ETV3, 1.13 fold enrichment (6-mer frequency, TF over GST control). Moreover, the binding signal with ETV6 was 1.07 fold enrichment (6-mer frequency, TF over GST control).
